About 7,900 targets were measured; listed, in parts, are those with a hit and a random draw of the rest. About 0.6% of all pairs of compound and target were hits. Values without a mark were called inactive.

Chain of UniProt Q93075 (Q93075 whole entry, looked up): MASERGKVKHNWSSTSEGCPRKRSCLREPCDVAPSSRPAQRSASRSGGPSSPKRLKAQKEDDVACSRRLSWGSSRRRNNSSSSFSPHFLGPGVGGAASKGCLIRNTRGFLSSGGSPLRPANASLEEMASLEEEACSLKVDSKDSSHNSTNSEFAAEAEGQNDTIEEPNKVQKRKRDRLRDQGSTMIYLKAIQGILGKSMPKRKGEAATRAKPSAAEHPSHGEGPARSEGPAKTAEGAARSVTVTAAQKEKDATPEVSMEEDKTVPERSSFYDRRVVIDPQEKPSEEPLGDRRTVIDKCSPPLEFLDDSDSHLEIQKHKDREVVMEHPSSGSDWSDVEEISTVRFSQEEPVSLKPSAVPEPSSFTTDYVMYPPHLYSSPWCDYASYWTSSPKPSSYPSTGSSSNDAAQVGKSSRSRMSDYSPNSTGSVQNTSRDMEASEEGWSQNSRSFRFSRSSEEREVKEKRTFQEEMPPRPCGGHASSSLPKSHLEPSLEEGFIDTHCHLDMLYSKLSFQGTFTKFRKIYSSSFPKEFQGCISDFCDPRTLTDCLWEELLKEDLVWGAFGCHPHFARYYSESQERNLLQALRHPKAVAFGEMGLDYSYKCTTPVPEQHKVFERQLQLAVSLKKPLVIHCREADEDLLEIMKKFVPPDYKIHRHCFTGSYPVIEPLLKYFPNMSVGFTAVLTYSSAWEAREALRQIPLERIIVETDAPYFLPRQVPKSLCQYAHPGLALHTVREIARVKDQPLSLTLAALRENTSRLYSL
Chain of UniProt Q86UE8 (Q86UE8 whole entry, looked up): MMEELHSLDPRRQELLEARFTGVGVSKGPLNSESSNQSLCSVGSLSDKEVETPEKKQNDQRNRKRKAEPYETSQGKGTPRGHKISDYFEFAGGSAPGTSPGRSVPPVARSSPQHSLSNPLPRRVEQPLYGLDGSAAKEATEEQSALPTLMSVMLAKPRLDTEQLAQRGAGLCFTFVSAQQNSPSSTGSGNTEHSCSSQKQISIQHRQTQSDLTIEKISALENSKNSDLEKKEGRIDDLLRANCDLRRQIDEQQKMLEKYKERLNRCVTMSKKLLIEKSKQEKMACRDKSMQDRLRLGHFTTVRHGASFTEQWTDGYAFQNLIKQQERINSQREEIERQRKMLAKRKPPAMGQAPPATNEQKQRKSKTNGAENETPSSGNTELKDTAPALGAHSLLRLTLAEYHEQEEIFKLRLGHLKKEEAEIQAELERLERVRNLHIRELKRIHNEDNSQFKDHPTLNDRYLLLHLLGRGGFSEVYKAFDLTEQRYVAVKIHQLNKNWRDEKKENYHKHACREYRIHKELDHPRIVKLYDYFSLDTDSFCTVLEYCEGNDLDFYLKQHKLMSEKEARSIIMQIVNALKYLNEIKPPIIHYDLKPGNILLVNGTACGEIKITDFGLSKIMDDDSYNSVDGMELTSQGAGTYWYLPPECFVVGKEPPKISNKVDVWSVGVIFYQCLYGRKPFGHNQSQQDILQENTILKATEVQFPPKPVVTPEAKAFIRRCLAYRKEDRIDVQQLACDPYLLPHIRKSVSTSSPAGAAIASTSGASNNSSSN
Chain of UniProt P35270 (P35270 whole entry, looked up): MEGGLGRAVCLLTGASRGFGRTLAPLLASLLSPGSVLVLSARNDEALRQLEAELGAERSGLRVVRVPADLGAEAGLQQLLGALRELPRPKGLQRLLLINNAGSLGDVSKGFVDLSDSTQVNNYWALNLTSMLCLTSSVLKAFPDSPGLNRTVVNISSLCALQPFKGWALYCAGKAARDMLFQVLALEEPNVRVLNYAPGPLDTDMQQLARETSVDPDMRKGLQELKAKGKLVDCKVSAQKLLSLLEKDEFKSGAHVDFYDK
Chain of UniProt Q9Y2H1 (Q9Y2H1 whole entry, looked up): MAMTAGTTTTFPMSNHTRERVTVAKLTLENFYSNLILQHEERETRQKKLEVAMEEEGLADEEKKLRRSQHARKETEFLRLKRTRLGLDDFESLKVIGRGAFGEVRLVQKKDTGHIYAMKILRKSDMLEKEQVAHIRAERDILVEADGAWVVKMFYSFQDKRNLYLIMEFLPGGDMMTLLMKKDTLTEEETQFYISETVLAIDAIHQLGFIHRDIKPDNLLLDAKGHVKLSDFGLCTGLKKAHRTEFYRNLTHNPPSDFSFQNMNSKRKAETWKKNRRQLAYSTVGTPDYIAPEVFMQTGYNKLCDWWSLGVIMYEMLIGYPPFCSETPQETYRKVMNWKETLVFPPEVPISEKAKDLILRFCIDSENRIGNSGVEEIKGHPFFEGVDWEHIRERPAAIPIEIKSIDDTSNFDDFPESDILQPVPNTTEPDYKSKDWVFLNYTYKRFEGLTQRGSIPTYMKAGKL
Chain of UniProt Q8WVK2 (Q8WVK2 whole entry, looked up): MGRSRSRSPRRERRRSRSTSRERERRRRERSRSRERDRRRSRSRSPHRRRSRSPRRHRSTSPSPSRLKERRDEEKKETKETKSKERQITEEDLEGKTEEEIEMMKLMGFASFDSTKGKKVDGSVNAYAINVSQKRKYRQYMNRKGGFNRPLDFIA
Chain of UniProt Q9NXE4 (Q9NXE4 whole entry, looked up): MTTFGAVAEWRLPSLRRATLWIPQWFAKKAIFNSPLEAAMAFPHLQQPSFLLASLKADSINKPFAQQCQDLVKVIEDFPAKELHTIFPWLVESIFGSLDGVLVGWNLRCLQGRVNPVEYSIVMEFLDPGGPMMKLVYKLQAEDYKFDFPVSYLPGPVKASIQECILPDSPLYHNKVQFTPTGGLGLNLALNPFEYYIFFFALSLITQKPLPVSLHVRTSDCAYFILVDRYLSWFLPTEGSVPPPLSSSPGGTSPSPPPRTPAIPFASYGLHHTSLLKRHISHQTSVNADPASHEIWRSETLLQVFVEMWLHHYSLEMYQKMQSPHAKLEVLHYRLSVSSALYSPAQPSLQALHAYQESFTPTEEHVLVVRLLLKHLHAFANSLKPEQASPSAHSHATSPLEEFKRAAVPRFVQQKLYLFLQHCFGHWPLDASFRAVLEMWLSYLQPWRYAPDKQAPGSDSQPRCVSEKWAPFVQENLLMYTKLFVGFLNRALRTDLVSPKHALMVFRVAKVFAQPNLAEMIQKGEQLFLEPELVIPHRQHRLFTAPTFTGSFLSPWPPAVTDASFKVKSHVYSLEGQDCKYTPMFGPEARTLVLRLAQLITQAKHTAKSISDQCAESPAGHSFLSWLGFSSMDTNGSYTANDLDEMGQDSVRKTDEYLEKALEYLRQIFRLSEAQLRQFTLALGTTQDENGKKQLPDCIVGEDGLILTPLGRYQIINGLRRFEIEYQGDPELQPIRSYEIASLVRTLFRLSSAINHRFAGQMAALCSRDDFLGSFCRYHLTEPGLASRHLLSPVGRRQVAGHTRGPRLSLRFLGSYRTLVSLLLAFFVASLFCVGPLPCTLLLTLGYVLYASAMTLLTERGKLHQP
Chain of UniProt P36897 (P36897 whole entry, looked up): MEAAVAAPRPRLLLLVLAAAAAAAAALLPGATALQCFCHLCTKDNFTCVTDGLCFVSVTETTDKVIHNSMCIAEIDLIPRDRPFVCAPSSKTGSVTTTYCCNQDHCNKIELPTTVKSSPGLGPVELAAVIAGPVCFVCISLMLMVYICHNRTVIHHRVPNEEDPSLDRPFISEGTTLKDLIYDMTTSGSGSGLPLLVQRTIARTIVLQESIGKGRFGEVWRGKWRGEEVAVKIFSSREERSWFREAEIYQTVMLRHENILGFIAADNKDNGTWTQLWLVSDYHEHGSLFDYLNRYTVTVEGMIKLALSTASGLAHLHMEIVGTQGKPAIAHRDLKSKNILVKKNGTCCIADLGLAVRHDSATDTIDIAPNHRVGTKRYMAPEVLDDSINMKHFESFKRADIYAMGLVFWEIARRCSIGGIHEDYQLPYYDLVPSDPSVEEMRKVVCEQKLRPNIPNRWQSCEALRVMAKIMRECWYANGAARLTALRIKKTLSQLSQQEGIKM
Chain of UniProt Q9P289 (Q9P289 whole entry, looked up): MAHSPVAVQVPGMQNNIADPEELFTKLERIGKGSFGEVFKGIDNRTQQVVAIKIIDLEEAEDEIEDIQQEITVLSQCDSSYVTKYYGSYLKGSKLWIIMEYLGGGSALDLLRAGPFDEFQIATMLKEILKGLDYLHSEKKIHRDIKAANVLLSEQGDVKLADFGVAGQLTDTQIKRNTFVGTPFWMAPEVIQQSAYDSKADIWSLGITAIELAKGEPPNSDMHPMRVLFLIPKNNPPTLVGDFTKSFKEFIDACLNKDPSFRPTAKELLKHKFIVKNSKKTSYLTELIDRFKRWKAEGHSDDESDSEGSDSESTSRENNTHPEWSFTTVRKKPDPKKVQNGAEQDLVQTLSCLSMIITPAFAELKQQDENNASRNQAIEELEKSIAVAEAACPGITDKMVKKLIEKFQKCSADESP
Chain of UniProt Q6XR72 (Q6XR72 whole entry, looked up): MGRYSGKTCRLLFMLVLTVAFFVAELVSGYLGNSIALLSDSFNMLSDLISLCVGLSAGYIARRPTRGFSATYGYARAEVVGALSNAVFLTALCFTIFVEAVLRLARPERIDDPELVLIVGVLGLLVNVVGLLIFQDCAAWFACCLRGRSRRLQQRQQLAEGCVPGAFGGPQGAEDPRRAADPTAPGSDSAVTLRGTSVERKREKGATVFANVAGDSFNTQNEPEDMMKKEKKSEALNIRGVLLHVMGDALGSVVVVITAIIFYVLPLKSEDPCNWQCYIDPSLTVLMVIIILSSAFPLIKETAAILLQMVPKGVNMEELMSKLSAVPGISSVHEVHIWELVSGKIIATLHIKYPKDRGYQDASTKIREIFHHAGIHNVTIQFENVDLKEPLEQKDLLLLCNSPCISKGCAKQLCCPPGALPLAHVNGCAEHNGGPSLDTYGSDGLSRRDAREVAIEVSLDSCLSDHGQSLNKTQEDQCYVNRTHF
Chain of UniProt P27105 (P27105 whole entry, looked up): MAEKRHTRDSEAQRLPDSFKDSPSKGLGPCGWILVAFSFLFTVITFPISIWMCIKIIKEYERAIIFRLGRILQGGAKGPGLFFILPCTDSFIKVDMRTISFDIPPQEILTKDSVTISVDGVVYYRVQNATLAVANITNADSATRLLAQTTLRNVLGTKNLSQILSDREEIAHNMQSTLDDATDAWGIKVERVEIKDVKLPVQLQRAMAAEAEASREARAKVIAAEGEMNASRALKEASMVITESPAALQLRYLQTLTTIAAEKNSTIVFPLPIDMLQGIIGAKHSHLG

Compound in the first assay: C1=CC=C(C=C1)[C@H](COC2=CC3=C(C=C2)NC(=O)N3)NC(=O)C4=CC=CN(C4=O)CC5=CC(=C(C=C5)F)F
In words: log2 fold change, soluble protein after heating vs DMSO (PISA); higher = thermal stabilisation; K562 cells, 10 uM, 30 min; active = over 0.2 and 3.5 SD of the protein, either way, in both replicates (recomputed). An outline of the steps: (§1)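 Quantification of soluble protein used TMTpro 16plex LC-MS/MS, with channel sums equalised. Samples were the supernatant after 21,000xg for 90 min of pooled aliquots from K562 cells (2×10^6 cells/mL) treated with 10 μM compound for 30 min, heated for 3 min over 48°C-58°C, and extracted in PBS with 0.5% NP-40 at 4°C. Values, from duplicates, describe thermal stability against control samples on a log2 fold-change scale.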
Turning to SLC25A42 (UniProt Q86VD7), the log2 fold change was 0.073.

For TELO2 (UniProt Q9Y4R8), the log2 fold change was -0.031.

As to ST3GAL2 (UniProt Q16842), the log2 fold change is 0.083.

As for TBC1D5 isoform 2 (UniProt Q92609), the log2 fold change was -0.046.

For the target SRSF2 (UniProt Q01130), the log2 fold change is 0.008.

For TIMM10B (UniProt Q9Y5J6), the log2 fold change was -0.018.

Regarding TBC1D23 (UniProt Q9NUY8), the log2 fold change is -0.039.

On to STOM (UniProt P27105), for which the log2 fold change is 0.06.

Consider SLC30A10 (UniProt Q6XR72), for which the log2 fold change is 0.066.

In the case of TLK2 isoform 2 (UniProt Q86UE8), the log2 fold change is 0.006.

For the target TATDN2 (UniProt Q93075), the log2 fold change is -0.044.

As to SLC6A6 (UniProt P31641), the log2 fold change is -0.002.

Turning to SLC38A2 (UniProt Q96QD8), the log2 fold change was -0.006.

Take SMIM20 isoform 2 (UniProt Q8N5G0): the log2 fold change is 0.019.

As to TMBIM6 isoform 2 (UniProt P55061), the log2 fold change is -0.037.

As for SLC38A9 (UniProt Q8NBW4), the log2 fold change was 0.053.

Take SORT1 (UniProt Q99523): the log2 fold change is 0.029.

As to STK38L (UniProt Q9Y2H1), the log2 fold change was -0.009.

Take TK1 (UniProt K7ERV3): the log2 fold change was 0.038.

As for SMAP (UniProt O00193), the log2 fold change is -0.082.

Take STRN (UniProt O43815): the log2 fold change was -0.025.

Regarding SLC39A11 (UniProt Q8N1S5), the log2 fold change was 0.053.

For the target SMC5 (UniProt Q8IY18), the log2 fold change was 0.017.

With TIMM21 (UniProt Q9BVV7), the log2 fold change was -0.02.

In the case of SURF1 (UniProt Q15526), the log2 fold change is -0.015.

Take SNRNP40 (UniProt Q96DI7): the log2 fold change was 0.054.

As for STK39 (UniProt Q9UEW8), the log2 fold change is -0.105.

In the case of SYMPK (UniProt Q92797), the log2 fold change was -0.127.

Regarding SRRM2 (UniProt Q9UQ35), the log2 fold change was -0.005.

As for TGFBR1 isoform 2 (UniProt P36897), the log2 fold change is -0.001.

SRSF6 (UniProt Q13247): the log2 fold change is -0.071.

As for TM9SF2 (UniProt Q99805), the log2 fold change was 0.018.

For STK26 (UniProt Q9P289), the log2 fold change is -0.077.

Regarding SNRNP27 (UniProt Q8WVK2), the log2 fold change is 0.027.

For the target SUPT16H (UniProt Q9Y5B9), the log2 fold change was -0.238.

On to SMDT1 (UniProt Q9H4I9), for which the log2 fold change was 0.031.

With SPR (UniProt P35270), the log2 fold change was 0.026.

Regarding SMPD4 isoform 2 (UniProt Q9NXE4), the log2 fold change was -0.25.

Compound in another assay: CC1=C(SC2=C1C(=N[C@H](C3=NN=C(N32)C)CC(=O)N)C4=CC=C(C=C4)Cl)C
Described as above. An outline of the steps: as §1
In the case of SLC25A42 (UniProt Q86VD7), the log2 fold change was 0.051.

On to TELO2 (UniProt Q9Y4R8), for which the log2 fold change was -0.05.

As to ST3GAL2 (UniProt Q16842), the log2 fold change is 0.006.

As to TBC1D5 isoform 2 (UniProt Q92609), the log2 fold change was 0.055.

Take SRSF2 (UniProt Q01130): the log2 fold change was -0.047.

Take TIMM10B (UniProt Q9Y5J6): the log2 fold change was 0.18.

As to TBC1D23 (UniProt Q9NUY8), the log2 fold change was 0.068.

Consider STOM (UniProt P27105), for which the log2 fold change was -0.019.

For the target SLC30A10 (UniProt Q6XR72), the log2 fold change was -0.005.

TLK2 isoform 2 (UniProt Q86UE8): the log2 fold change is 0.021.

For TATDN2 (UniProt Q93075), the log2 fold change is -0.067.

As to SLC6A6 (UniProt P31641), the log2 fold change is 0.065.

For SLC38A2 (UniProt Q96QD8), the log2 fold change is 0.044.

With SMIM20 isoform 2 (UniProt Q8N5G0), the log2 fold change was -0.034.

In the case of TMBIM6 isoform 2 (UniProt P55061), the log2 fold change was -0.022.

Regarding SLC38A9 (UniProt Q8NBW4), the log2 fold change was -0.019.

Turning to SORT1 (UniProt Q99523), the log2 fold change is -0.01.

With STK38L (UniProt Q9Y2H1), the log2 fold change is 0.472 (active).

In the case of TK1 (UniProt K7ERV3), the log2 fold change was 0.091.

As for SMAP (UniProt O00193), the log2 fold change is 0.011.

In the case of STRN (UniProt O43815), the log2 fold change is 0.011.

On to SLC39A11 (UniProt Q8N1S5), for which the log2 fold change is 0.072.

On to SMC5 (UniProt Q8IY18), for which the log2 fold change was 0.045.

Take TIMM21 (UniProt Q9BVV7): the log2 fold change is 0.052.

As to SURF1 (UniProt Q15526), the log2 fold change was -0.018.

As for SNRNP40 (UniProt Q96DI7), the log2 fold change is -0.023.

With STK39 (UniProt Q9UEW8), the log2 fold change is -0.015.

With SYMPK (UniProt Q92797), the log2 fold change was 0.034.

For SRRM2 (UniProt Q9UQ35), the log2 fold change is -0.015.

As for TGFBR1 isoform 2 (UniProt P36897), the log2 fold change was 0.029.

Regarding SRSF6 (UniProt Q13247), the log2 fold change is -0.453.

For TM9SF2 (UniProt Q99805), the log2 fold change is 0.035.

Consider STK26 (UniProt Q9P289), for which the log2 fold change is -0.029.

For the target SNRNP27 (UniProt Q8WVK2), the log2 fold change was -0.058.

On to SUPT16H (UniProt Q9Y5B9), for which the log2 fold change was 0.023.

Take SMDT1 (UniProt Q9H4I9): the log2 fold change is 0.018.

For SPR (UniProt P35270), the log2 fold change was 0.04.

As for SMPD4 isoform 2 (UniProt Q9NXE4), the log2 fold change was -0.029.

The record behind these values is the supplement of paper PMC10849652.
